Results reported in PubChem BioAssay (Tox21).
Inconclusive results are not listed. Calls of active or inactive are those of the source. Unless noted, calls come from the whole dose curve; as a rule, active = well fitted curve in the direction sought with a large enough effect in the repeat runs; inconclusive = weak or mixed curves; inactive = no such curve, though single readings can be large; an effect the other way counts as inactive or inconclusive.

Columns and labels:
[1] = qHTS assay to identify small molecule agonists of the RXR signaling pathway - cell viability counter screen (AID 1159529); note: nearly all actives have a fitted effect of over 50% in size; note: potency is the fitted concentration of half-maximal effect
Outline: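 Counter screen: CellTiter-Glo luminescence. Cells: RXR-alpha-UAS-bla HEK 293T. Medium: 2% charcoal-stripped FBS. Treatment: 16 h, 37 C. Reagent incubation: 30 min, RT.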

[2] = qHTS assay to identify small molecule antagonists of the retinoid acid receptor (RAR) signaling pathway - cell viability counter screen (AID 1159551); note: nearly all actives have a fitted effect of over 35% in size; note: potency is the fitted concentration of half-maximal effect
Outline: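 Cells (C3RL4) are plated, incubated overnight, dosed with compound in DMSO, then given retinol at 1 uM final. After 6 h at 37 C, CellTiter-Glo is added and luminescence read following 30 min at room temperature.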

[3] = qHTS assay to identify small molecule antagonists of the constitutive androstane receptor (CAR) signaling pathway - cell viability counter screen (AID 1224837); note: nearly all actives have a fitted effect of over 45% in size; note: potency is the fitted concentration of half-maximal effect
Outline: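 Viability was measured with CellTiter-Fluor in a HepG2 line carrying stably transfected hCAR and a CYP2B6-2.2kb construct. Cells were exposed for 23 hr at 37 C to 15 compound concentrations with 50 nM CITCO as agonist.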

[4] = target: Nuclear receptor subfamily 1 group I member 3 (Homo sapiens) (UniProt Q14994); assay: qHTS assay to identify small molecule agonists of the constitutive androstane receptor (CAR) signaling pathway (AID 1224839); note: nearly all actives have a fitted effect of over 15% in size; note: potency is the fitted concentration of half-maximal effect
Outline: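 Readout: firefly luciferase luminescence via ONE-Glo. System: HepG2 double-stable for hCAR and CYP2B6-2.2kb. Conditions: 15-point compound titration, PK11195 at 0.75 uM final, 24 h incubation.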

[5] = qHTS assay to identify small molecule agonists of the hypoxia (HIF-1) signaling pathway - cell viability counter screen (AID 1224844; calls by dose curve; note: nearly all actives have a fitted effect of over 50% in size; note: potency is the fitted concentration of half-maximal effect)
Outline: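 Cytotoxicity was measured in parallel with the HRE-driven beta-lactamase readout: after 17 hrs of compound exposure at 37C, HRE-bla ME-180 cells received CellTiter-Glo and luminescence was recorded 30 min later.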

[6] = qHTS RealTime-Glo MT Cell Viability Assay in HepG2 cells - 8 hour (AID 1224873); note: nearly all actives have a fitted effect of over 55% in size; note: potency is the fitted concentration of half-maximal effect
Outline: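 HepG2 cells mixed with RealTime-Glo MT reagents (NanoLuc plus cell-permeant prosubstrate) were seeded at 600 cells/well, incubated 5 h at 37 C/5% CO2, then pinned with compounds in DMSO; nonlytic luminescence tracked viability during 40 h treatment.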

[7] = qHTS assay to identify small molecule agonists of the androgen receptor (AR) signaling pathway in the presence of an antagonist - cell viability counter screen (AID 1259379); note: nearly all actives have a fitted effect of over 25% in size; note: potency is the fitted concentration of half-maximal effect
Outline: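 Cytotoxicity is assessed by CellTiter-Fluor in MDA-kb2 cells carrying an MMTV-driven luciferase reporter. Cells receive 3.0uM nilutamide plus compounds at 15 concentrations and incubate 16 hr at 37C without CO2 before fluorescence reading.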

[8] = qHTS assay to identify small molecule antagonists of the estrogen receptor beta (ER-beta) signaling pathway - cell viability counter screen (AID 1259382); note: nearly all actives have a fitted effect of over 55% in size; note: potency is the fitted concentration of half-maximal effect
Outline: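 Cytotoxicity counter screen multiplexed with the beta-lactamase antagonist assay: GripTite HEK293T ER-beta-bla cells were treated 16 hr with test chemicals in the presence of 1nM 17-beta-estradiol, and viability was measured by CellTiter-Glo.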

[9] = qHTS assay to identify small molecule antagonists of the progesterone receptor (PR) signaling pathway - cell viability counter screen (AID 1346798); note: series mostly up to about 92 µM; nearly all actives have a fitted effect of over 50% in size
Outline: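 CellTiter-Glo luminescence; PR-UAS-bla HEK293T, 3,000 cells/well; compound + R5020, 16 hr, 37C/5% CO2; 30 min RT before read.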

[10] = target: Thyrotropin-releasing hormone receptor (Homo sapiens) (UniProt P34981); assay: qHTS assay to identify small molecule agonists of the thyrotropin-releasing hormone receptor (TRHR) signaling pathway (AID 1346891; calls by dose curve;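 note: HEK293 cells expressing TRHR with calcium dye readout; series mostly up to about 58 µM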)
Outline: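 Compounds were tested as agonists at 15 concentrations, in triplicate, on TRHR-Hek293 cells; calcium-sensitive dye fluorescence was recorded for 3 min following addition.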

[11] = Caspase-3/7 induction in HepG2 cells by small molecules, qHTS cell viability counter screen (AID 1346981); note: nearly all actives have a fitted effect of over 30% in size; note: potency is the fitted concentration of half-maximal effect
Outline: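 Cell viability is measured as a cytotoxicity counter screen alongside the Caspase-Glo 3/7 readout in identical wells. Wild-type HepG2 cells are treated with test compounds for 16 hr at 37 C before CellTiter-Fluor addition and a 1-hr incubation.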

[12] = target: Cytochrome P450 2D6 (Homo sapiens) (UniProt P10635); assay: Cytochrome P450 Family 2 Subfamily D Member 6 (CYP2D6) small molecule antagonists: luciferase reporter qHTS assay (AID 1671196); note: nearly all actives have a fitted effect of over 50% in size; note: potency is the fitted concentration of half-maximal effect
Outline: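 Enzyme and proluciferin substrate were first combined with test chemical for 10 min at room temperature. Adding NADPH regeneration solution started a 1 h reaction, stopped with luciferin detection reagent and read by luminescence 20 min later.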

[13] = target: Cytochrome P450 3A4 (Homo sapiens) (UniProt P08684); assay: Cytochrome P450 Family 3 Subfamily A Member 4 (CYP3A4) small molecule antagonists: luciferase reporter qHTS assay (AID 1671201); note: nearly all actives have a fitted effect of over 50% in size; note: potency is the fitted concentration of half-maximal effect
Outline: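 Relative luminescence units after 20 min with luciferin detection reagent served as read-out. Beforehand, CYP3A4 turned over a proluciferin substrate for 1 h at room temperature with NADPH regeneration, following 10 min compound preincubation.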

[14] = qHTS assay for small molecule agonists of the p53 signaling pathway (AID 651631; calls by dose curve; note: potency is the fitted concentration of half-maximal effect; nearly all actives have a fitted effect of over 15% in size)
Outline: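 Testing took place in human colorectal HCT-116 cells with stable p53RE-driven beta-lactamase. After 16 h of compound exposure at 37 °C, a FRET substrate was added and fluorescence recorded 2 h later.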

[15] = qHTS assay to test for compound auto fluorescence at 590 nm (red) in HepG2 cells (AID 720674)
Outline: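 Compound auto-fluorescence is scored relative to Rose Bengal sodium, measured at 540/590 nm in live HepG2 cultures after 1 hr compound contact (37 C, 5% CO2).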

[16] = qHTS RealTime-Glo MT Cell Viability Assay in HEK293 cells - 16 hour (AID 1224872)
Outline: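 HEK293 cells seeded with NanoLuc/prosubstrate reagent, rested 5 h at 37 C, then dosed and kept at 37 C up to 40 h. Nonlytic real-time luminescence from viable cells read at 0, 8, 16, 24, 32 and 40 h.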

[17] = A CellTox Green Cytotoxicity Assay to monitor cytotoxicity in HEK293 cells - 24 hour (AID 1224875); note: nearly all actives have a fitted effect of over 45% in size; note: potency is the fitted concentration of half-maximal effect
Outline: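 Cells (HEK293, 600/well) and dye reagent are dispensed together. After 5 h at 37 C, 23 nL compound is pinned in. Plates stay at 37 C for 40 h with fluorescence read at 0h, 8h, 16h, 24h, 32h and 40h.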

[18] = qHTS assay to identify small molecule agonists of the estrogen receptor beta (ER-beta) signaling pathway - cell viability counter screen (AID 1259380); note: nearly all actives have a fitted effect of over 30% in size; note: potency is the fitted concentration of half-maximal effect
Outline: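 Cytotoxicity is measured in parallel with the reporter screen: after 16 hr compound exposure at 37C and a 2 hr LiveBLAzer step, CellTiter-Glo is added to the same ER-beta-UAS-bla HEK293T wells and luminescence read after 30 min.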

[19] = Human pregnane X receptor (PXR) small molecule agonists, qHTS cell viability counter screen (AID 1346977)
Outline: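 Viability counter screen: CellTiter-Fluor signal in PXR-Luc HepG2 cells, 24hr compound exposure, 37C, 5% CO2.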

[20] = Caspase-3/7 induction in CHO-K1 cells by small molecules, qHTS cell viability counter screen (AID 1346979); note: potency is the fitted concentration of half-maximal effect; nearly all actives have a fitted effect of over 35% in size
Outline: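 Viability readout by fluorescence (CellTiter-Fluor) on wild-type CHO-K1 cells exposed for 16hr at 37C and 5% CO2 to compounds delivered in DMSO; reagent incubated 1hr before reading.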

Chain of Nuclear receptor subfamily 1 group I member 3 (Homo sapiens) (Q14994 whole entry, looked up): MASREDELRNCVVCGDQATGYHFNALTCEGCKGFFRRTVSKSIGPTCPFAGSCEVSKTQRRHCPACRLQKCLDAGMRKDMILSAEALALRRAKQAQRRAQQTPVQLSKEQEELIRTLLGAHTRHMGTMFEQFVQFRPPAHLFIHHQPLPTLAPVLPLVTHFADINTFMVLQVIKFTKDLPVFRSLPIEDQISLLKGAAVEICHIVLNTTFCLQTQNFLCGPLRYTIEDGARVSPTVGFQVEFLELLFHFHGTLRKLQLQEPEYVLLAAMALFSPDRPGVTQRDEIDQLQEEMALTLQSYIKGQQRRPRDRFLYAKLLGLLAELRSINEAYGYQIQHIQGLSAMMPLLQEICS
Chain of Thyrotropin-releasing hormone receptor (Homo sapiens) (P34981 whole entry, looked up): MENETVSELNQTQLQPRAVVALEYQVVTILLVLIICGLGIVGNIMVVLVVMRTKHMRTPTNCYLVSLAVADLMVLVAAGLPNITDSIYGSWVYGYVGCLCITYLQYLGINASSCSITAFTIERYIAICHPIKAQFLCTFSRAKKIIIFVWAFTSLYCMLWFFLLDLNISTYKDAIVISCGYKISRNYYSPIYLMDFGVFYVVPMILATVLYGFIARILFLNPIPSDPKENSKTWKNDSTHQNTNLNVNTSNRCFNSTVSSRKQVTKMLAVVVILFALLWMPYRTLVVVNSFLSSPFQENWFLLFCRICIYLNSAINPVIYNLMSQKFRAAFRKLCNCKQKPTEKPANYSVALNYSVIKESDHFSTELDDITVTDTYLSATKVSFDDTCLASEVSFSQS
Chain of Cytochrome P450 3A4 (Homo sapiens) (P08684 whole entry, looked up): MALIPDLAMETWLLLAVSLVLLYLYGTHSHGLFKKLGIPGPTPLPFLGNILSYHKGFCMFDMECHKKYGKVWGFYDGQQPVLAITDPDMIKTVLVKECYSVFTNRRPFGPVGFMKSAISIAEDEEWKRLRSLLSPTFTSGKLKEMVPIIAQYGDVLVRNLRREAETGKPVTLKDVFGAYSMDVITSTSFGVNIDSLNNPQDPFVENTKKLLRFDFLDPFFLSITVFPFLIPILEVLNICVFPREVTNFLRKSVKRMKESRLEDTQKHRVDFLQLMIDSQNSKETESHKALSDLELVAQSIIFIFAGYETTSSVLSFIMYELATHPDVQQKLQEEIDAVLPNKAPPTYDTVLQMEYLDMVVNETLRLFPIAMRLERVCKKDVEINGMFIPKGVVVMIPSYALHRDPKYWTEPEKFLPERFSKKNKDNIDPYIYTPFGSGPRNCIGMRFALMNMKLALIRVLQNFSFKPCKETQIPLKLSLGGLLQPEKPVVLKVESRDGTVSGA
Chain of Cytochrome P450 2D6 (Homo sapiens) (P10635 whole entry, looked up): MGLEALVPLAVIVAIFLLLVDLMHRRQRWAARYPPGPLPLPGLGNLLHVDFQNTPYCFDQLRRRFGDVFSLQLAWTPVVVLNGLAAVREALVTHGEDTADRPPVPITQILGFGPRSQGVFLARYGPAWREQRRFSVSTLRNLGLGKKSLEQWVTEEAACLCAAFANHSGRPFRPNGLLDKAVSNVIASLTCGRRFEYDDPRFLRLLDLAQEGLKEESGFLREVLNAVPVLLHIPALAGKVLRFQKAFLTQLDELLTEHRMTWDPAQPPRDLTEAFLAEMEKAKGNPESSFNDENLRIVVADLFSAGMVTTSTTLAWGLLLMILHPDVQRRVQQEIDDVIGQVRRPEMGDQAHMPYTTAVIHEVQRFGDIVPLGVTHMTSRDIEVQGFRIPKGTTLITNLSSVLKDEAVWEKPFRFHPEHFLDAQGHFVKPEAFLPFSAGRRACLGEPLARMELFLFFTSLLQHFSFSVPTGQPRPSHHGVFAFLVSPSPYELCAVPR

In the case of `ClC(Cl)=C(c1ccc(Cl)cc1)c1ccccc1Cl`, the Potency [1] is reported as 24.5 µM (active), the Potency [2] is reported as “inactive” and the Potency [3] is reported as “inactive”. For the same compound, the Potency [4] was 21.7 µM (active), the Potency [5] was “inactive” and the Potency [6] was “inactive”. For the same compound, the Potency [7] was “inactive”, the Potency [8] was “inactive” and the Potency [9] was “inactive”. For the same compound, the outcome [10] was “inactive”, the Potency [11] was “inactive” and the Potency [12] was “inactive”. The Potency [13] was “inactive”.
With `O=C(c1ccc(Cl)cc1)c1ccc(Cl)cc1` the Potency [4] was “inactive”.
In the case of `Cc1ccc(N(SC(F)(Cl)Cl)S(=O)(=O)N(C)C)cc1`, the Potency [14] is reported as 6.11 µM (active), the outcome [15] is reported as “inactive” and the Potency [1] is reported as 38.9 µM (active). For the same compound, the Potency [2] was 48.6 µM (active), the Potency [3] was 24.3 µM (active) and the Potency [4] was “inactive”. The Potency [5] was 17.4 µM (active), the Potency [16] was 5.49 µM (active) and the Potency [6] was 21.9 µM (active). The Potency [17] was 17.4 µM (active), the Potency [7] was 27.3 µM (active) and the Potency [18] was 54.5 µM (active). For the same compound, the outcome [10] was “inactive”, the Potency [19] was 43.3 µM (active) and the Potency [20] was 4.33 µM (active). The Potency [11] was 61.1 µM (active).
For `Cc1cc(C)c(C(=O)P(=O)(c2ccccc2)c2ccccc2)c(C)c1`, the Potency [1] was 49 µM (active), the Potency [2] was “inactive” and the Potency [4] was 15.4 µM (active). The Potency [5] was 43.6 µM (active), the Potency [16] was 43.6 µM (active) and the Potency [17] was “inactive”. For the same compound, the Potency [18] was 61.1 µM (active), the Potency [8] was 61.1 µM (active) and the outcome [10] was “inactive”. For the same compound, the Potency [19] was 61.1 µM (active) and the Potency [13] was 5.03 µM (active).
With `OCC(c1ccc(Cl)cc1)c1ccc(Cl)cc1` the outcome [15] was “inactive”, the Potency [1] was 54.9 µM (active) and the Potency [16] was 30.9 µM (active). The Potency [17] was 24.5 µM (active), the Potency [7] was “inactive” and the Potency [18] was 54.5 µM (active). The outcome [10] was “inactive”, the Potency [11] was “inactive” and the Potency [12] was “inactive”. For the same compound, the Potency [13] was “inactive”.
For `ClC1=C(Cl)[C@]2(Cl)[C@@H]3[C@@H](Cl)[C@H]4O[C@H]4[C@@H]3C1(Cl)C2(Cl)Cl`, the outcome [15] was “inactive”, the Potency [1] was 49 µM (active) and the Potency [3] was “inactive”. For the same compound, the Potency [5] was “inactive”, the Potency [16] was 54.9 µM (active) and the Potency [17] was 54.9 µM (active). The Potency [7] was “inactive”, the Potency [9] was “inactive” and the Potency [11] was “inactive”. For the same compound, the Potency [12] was “inactive”.
For `Cc1nnc2n1-c1sc(CCc3ccc(CC(C)C)cc3)cc1C(c1ccccc1Cl)=NC2C` (centres undefined), the outcome [15] was “inactive”, the Potency [1] was 23.9 µM (active) and the Potency [5] was 19 µM (active). For the same compound, the Potency [16] was 19 µM (active), the Potency [17] was “inactive” and the Potency [18] was 29.8 µM (active). For the same compound, the Potency [8] was 33.5 µM (active), the outcome [10] was “inactive” and the Potency [20] was 29.8 µM (active).
For `O=C(c1ccccc1)C(Cl)Cl`, the Potency [1] was “inactive”, the Potency [3] was 54.5 µM (active) and the Potency [16] was 34.7 µM (active). For the same compound, the Potency [18] was “inactive”, the Potency [8] was “inactive” and the Potency [9] was “inactive”. The outcome [10] was “inactive”, the Potency [20] was 27.3 µM (active) and the Potency [13] was “inactive”.
With `Cc1cc(C(C)(C)c2ccc(O)c(C)c2)ccc1O` the Potency [14] was 13 µM (active), the outcome [15] was “inactive” and the Potency [2] was “inactive”. The Potency [4] was 29.2 µM (active), the Potency [5] was “inactive” and the Potency [16] was 20.8 µM (active). The Potency [6] was “inactive”, the Potency [18] was 29.2 µM (active) and the Potency [8] was “inactive”. For the same compound, the outcome [10] was “inactive”, the Potency [19] was 20.7 µM (active) and the Potency [20] was 41.2 µM (active). For the same compound, the Potency [11] was 46.2 µM (active), the Potency [12] was 30.2 µM (active) and the Potency [13] was 1.91 µM (active).
